Structures are written as SMILES. Hit rate of the full screen: of about 69,000 compounds, about 8,600 (12%) showed an effect of 50% or more. Shown is part of a subset that was picked to be rich in strong results.

In this assay the test system is Plasmodium berghei. The experiment in a line: Screen against P. berghei liver stage (PbLuc), transformed with Luciferase, at 10uM. The format is functional, HepG2. To be noted: tested at 10 uM.
With `N#Cc1nc(COc2ccc3c(c2)OCO3)oc1N1CCCC1`, the INHIBITION was 45.2%.

On to `CCc1noc(CS(=O)(=O)CC=C(C)C)n1`, for which the INHIBITION is listed as 21.9%.

Consider `CSCCC(=O)N1CCCN(c2ccccc2C)CC1`, for which the INHIBITION was 34.1%. Next, `COc1cccc([C@@H]2CCN(Cc3cccc(C)n3)C[C@H]2O)c1`: -3.83%.

As for `N#CCCN(CCN1CCOCC1)Cc1ccc(F)c(Br)c1`, the INHIBITION is given as 20.4%.

`Cn1cc(CN2CCCC23CCN(Cc2nccn2C)CC3)cn1`: the INHIBITION came out at 8.67%.

Consider `Cc1c2ncn(CC(=O)NC(C)C)c(=O)c2nn1C`, for which the INHIBITION is 48.5%. Consider `COC(=O)NCC(=O)N1CCCC1c1nc(-c2ccccc2F)c[nH]1` (stereo not given), for which the INHIBITION amounted to 60.3%. On to `O=C1CC2(CCCC2)CC(=O)N1CCn1cnnc1`, for which the INHIBITION turned out to be -28.9%. With `COCCNC(=O)N1CCN(C(=O)Cc2ccccc2F)CC1`, the INHIBITION turned out to be -63.6%. Next, `O=C(CCn1nc(-c2cccs2)oc1=O)Nc1cccc(F)c1`: 31.9%; `Cc1ccc(NC2CCN(C(=O)C(C)n3cncn3)CC2)nn1` (stereo not given): -19.4%. For `O=C(NCc1nnc2n1CCC2)c1ccc(Br)s1`, the INHIBITION is 49.4%. Next, `Cc1cnn(CC2CN(CC(=O)Nc3nccs3)CCO2)c1` (stereo not given): 29.6%; `Cc1nc(CN2CCCC2c2[nH]ncc2C(=O)N(C)C)cs1` (stereo not given): 8.53%. Next, `c1cc(-c2nnc3sc(CCN4CCCC4)nn23)ccn1`: 46.1%. Next, `O=C1CCC(C(=O)N2CCOC(Cc3ccccc3Cl)C2)=NN1` (stereo not given): 71.1%; `O=C(c1ccc(F)cc1)N1C[C@H]2CCC[C@@]2(COCc2ccncc2)C1`: 16.8%; `O=C(c1cncc(Br)c1)N1CCCc2ccc(F)cc21`: 67.4%.

On to `Cn1ccnc1CN1CCN(CC(O)c2ccc(F)cc2)CC1` (stereo not given), for which the INHIBITION is given as -18%. Next, `O=C(c1scc2c1OCCO2)N1CCOC(Cc2cccc(F)c2)C1` (stereo not given): -22%; `O[C@]12CCNC[C@H]1CN(c1ccnc3ccccc13)CC2`: 56.7%. Next, `COC(=O)c1cc2n(n1)CCN(C(=O)c1csc(CN(C)C)n1)C2`: -4.96%; `Cc1oncc1C(=O)N1CC2CC1(C(=O)N1CCCC1)C2`: -15.9%; `c1cnn(CC2CN(c3ncnc4[nH]ccc34)CCO2)c1` (stereo not given): 13.3%. In the case of `CN(C)C1CCCN(C(=O)c2ccc3sc4c(c3c2)CCNC4=O)CC1` (stereo not given), the INHIBITION is recorded as 60.3%. As for `O=C(NCC1(c2ccc(F)cc2)CCCC1)N1CCOC(CO)C1` (stereo not given), the INHIBITION was -14.3%.

As for `CCc1nccn1CCCNC(=O)c1cnn(-c2ccccc2OC)c1`, the INHIBITION was determined as -1.45%. For the compound `COCC1c2nnn(C)c2CCN1C(=O)Cc1ccc2c(c1)OCO2` (stereo not given), the INHIBITION is listed as -10.5%. As to `Cc1cc(C(=O)N2CCCC3(C=Cc4ccccc4O3)CC2)cc(=O)[nH]1` (stereo not given), the INHIBITION came to -155%.

On to `COc1cc(CN2CC[C@H](NC(C)=O)[C@@H](O)CC2)ccc1F`, for which the INHIBITION worked out at -13.7%. Next, `O=C(Cc1ccc2c(c1)OCCO2)NC1CC1`: -60.4%; `O=C(c1ccco1)N1CCc2ncc(CN3CCOCC3)n2CC1`: 5.44%. Next, `Cc1cnc(CN(Cc2ccc(Cl)s2)C2CCN(C)C2)o1` (stereo not given): 51.2%; `Cn1nnc2c1C(COCC1CC1)CN(C(=O)[C@H]1CCCO1)C2` (stereo not given in full): 68.9%; `COC1CCN(C(=O)Cc2csc(-c3ccccc3)n2)CC1`: -55.9%. Next, `COCC(=O)N1CCc2cccc(S(=O)(=O)N3CCN(C)CC3)c2C1`: 8.51%; `Cc1cccc2c(CCNS(=O)(=O)C3CCOC3)c[nH]c12` (stereo not given): 39.2%.

Take `c1cncc(-c2nc(C3CC3)ncc2-c2ccnc(N3CCCC3)n2)c1`: the INHIBITION is recorded as 51.5%. Next, `CCc1cc(=O)[nH]c2nnc(SCC(=O)N3CCC(C)CC3)n12`: 14.4%. Next, `O=C(c1cnccn1)N1CC[C@H]2[C@H]1CCN2S(=O)(=O)C1CC1`: 71%; `Cc1cccc(OC2CCN(c3ncc(C#N)cc3Cl)CC2)n1`: 12.4%; `Cc1cc(C(=O)N2CCC3(CCC(=O)N(CC(N)=O)C3)CC2)ccc1O`: -64.3%. Next, `CN(C)C(=O)CN1C(=O)CCC12CCN(Cc1cccs1)CC2`: 9.97%.

On to `CCC(=O)N1CCN(CCn2cccn2)c2ncccc2C1`, for which the INHIBITION stood at 43%. Regarding `COCc1nc(CNC2CCCc3c2cnn3C(C)(C)C)cs1` (stereo not given), the INHIBITION turned out to be 2.02%. Next, `CCN(CC)c1ncccc1CNCc1cc2ccccc2s1`: 5.91%; `COc1ccc2c(c1)OCC(Cc1cnccc1N)C2` (stereo not given): 29%; `CC(C)COCC1CN(Cc2ccc3c(c2)OCO3)Cc2ncn(C)c21` (stereo not given): 55.1%. With `CN(C)C(=O)CN(C)C(=O)c1cnc(Cc2ccc(F)cc2)s1`, the INHIBITION was 2.37%. `O=C(CN1CCCC1c1cccs1)N1CCc2sccc2C1` (stereo not given): the INHIBITION was 19.2%. Next, `CCN(CC)C(=O)c1ccn(COc2c(Cl)cccc2Cl)n1`: 20.9%. Next, `CCc1cnc(CN(C)C2CCN(CC3CCOCC3)C2)o1` (stereo not given): 5.85%. On to `CNC(=O)CN1CCO[C@H]2CN(C(=O)C3CC3)C[C@H]21`, for which the INHIBITION turned out to be -8.85%.

Consider `O=C(NCCO)c1cc(-c2ccc3c(c2)CCO3)n[nH]1`, for which the INHIBITION stood at 5.85%.

Source of the values: ChEMBL document CHEMBL4513216, “Probing the Open Global Health Chemical Diversity Library for Multistage-Active Starting Points for Next-Generation Antimalarials” (ACS Infect Dis, 2020).
